Compound activity as filed in PubChem BioAssay.
Ecoli rRNA inh = selective bacterial rRNA inhibition in E. coli. actives 1.6% (n = 350,000). E. coli WT GFP vs humanized-ribosome RFP mutants, fluorescence, 24 h; stronger effect = lower value; DMSO median 0, no signal -100. AID 720706. GFP signal change (wild-type ribosome), % (test concentration not listed);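 active = significant combined selectivity score with lowered wild-type GFP, culture density cut under 30%, mutant RFP and density less affected; inactive = any of these conditions unmet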
ADAM10 inh = inhibits human ADAM10; actives 0.62% (n = 370,000); AID 720582; O14672; recombinant ADAM10, EDANS/DABCYL FRET peptide cleavage, 3 h; inhibition, % at 7 µM;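 active = inhibition above a per-campaign cutoff equal to the mean of compounds falling between control-based bounds plus 3 SD, cut at about 20% in these data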
proKLK7 act = activates the human kallikrein-7 zymogen | purified proKLK7, EDANS-DABCYL substrate fluorescence; 100% is mature enzyme control, 0% vehicle | activation, % at 7 µM | P49862 | actives 0.9% (n = 370,000);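 active = activation above the mean of all tested compounds plus 3 SD, computed per campaign excluding outliers beyond control limits, cut at about 13% in these data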
FGF22 binding = FGF22 (human) thermal shift binding; actives 1.5% (n = 340,000); Q9HCT0; recombinant FGF22 thermal shift, SYPRO orange fluorescence; percent of sucrose octasulfate shift, DMSO zero; activity (Tm shift, normalised), % at 9.99 µM;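 active = mean Tm shift, scaled 0 neutral to 100 positive control, at about 1.3% or above, every replicate too, limit read from the data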
Target sequence (Q9HCT0 whole entry, looked up): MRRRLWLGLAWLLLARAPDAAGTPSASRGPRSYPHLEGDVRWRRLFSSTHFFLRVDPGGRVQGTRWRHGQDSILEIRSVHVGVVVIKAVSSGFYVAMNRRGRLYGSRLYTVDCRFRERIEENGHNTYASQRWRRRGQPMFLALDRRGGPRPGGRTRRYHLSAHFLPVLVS
ADAM17 inh = ADAM17 inhibition, QFRET primary screen. P78536. recombinant ADAM17, EDANS/DABCYL FRET peptide cleavage. inhibition, % at 6.95 µM. actives 0.83% (n = 370,000). AID 720648;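 active = inhibition above the mean of compounds lying between control limits plus 3 SD, set per campaign, cut at about 8.5% in these data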
Target sequence (P78536 215-824 limits assumed): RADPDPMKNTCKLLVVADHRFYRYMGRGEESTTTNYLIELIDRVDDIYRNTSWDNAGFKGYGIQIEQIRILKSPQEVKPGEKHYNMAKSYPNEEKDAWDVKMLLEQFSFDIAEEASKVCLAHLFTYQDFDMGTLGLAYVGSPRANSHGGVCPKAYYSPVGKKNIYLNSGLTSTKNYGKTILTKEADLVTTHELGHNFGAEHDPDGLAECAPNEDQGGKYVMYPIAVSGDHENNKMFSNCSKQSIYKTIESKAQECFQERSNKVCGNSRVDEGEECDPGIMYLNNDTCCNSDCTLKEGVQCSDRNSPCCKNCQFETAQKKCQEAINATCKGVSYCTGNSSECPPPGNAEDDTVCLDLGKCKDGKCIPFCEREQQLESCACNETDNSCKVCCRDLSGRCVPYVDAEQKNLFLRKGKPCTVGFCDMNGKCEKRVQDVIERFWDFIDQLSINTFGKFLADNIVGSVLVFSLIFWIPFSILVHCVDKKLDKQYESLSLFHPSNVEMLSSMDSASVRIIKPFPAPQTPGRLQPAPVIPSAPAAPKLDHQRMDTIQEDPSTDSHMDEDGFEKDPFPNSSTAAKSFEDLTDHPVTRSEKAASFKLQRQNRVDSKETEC
proKLK7 act conf = confirmation of human kallikrein-7 zymogen activators. activation, % at 7 µM. shares compounds with proKLK7 act. purified proKLK7, EDANS-DABCYL substrate fluorescence; scaled: vehicle 0, mature enzyme 100. AID 686949. actives 68% (n = 3,200);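 active = activation, as change over the incubation, above the mean of all tested compounds plus 3 SD, cut at about 13% in these data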
EDANS-DABCYL int = optically interferes with EDANS-DABCYL signal, flagging KLK7 hits; activation, % at 7 µM; actives 80% (n = 3,200); EDANS-DABCYL substrate fluorescence interference, no enzyme, 4 h; solvent 0%, active enzyme control 100%; shares compounds with proKLK7 act; AID 686952;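 active = activation above the all-compound mean plus 3 SD, ignoring values outside control-based bounds, cut at about 4.8% in these data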;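 also: value is the 4 h activation minus the activation read at time zero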
EDANS interf = optically interferes with EDANS-DABCYL fluorescence, kallikrein-7 activator counter-screen; shares compounds with proKLK7 act; actives 20% (n = 250); EDANS-DABCYL peptide fluorescence interference, no enzyme; EC50, µM; AID 720493;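 active = compounds that raise the fluorescence signal in this interference counterscreen, with EC50 at or below 10 µM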;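 also: intact quenched peptide substrate alone read at 355 nm excitation and 520 nm emission; signal is fluorescence gain from T0 to T4 after four hours at room temperature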
Each line names hits and unclear results; the compound was inactive in the other large screens (follow-up assays come after a bar, where shown). Shown are actives, neighbours in structure and some others; about 3.8% of the full set was active somewhere.

CC(OC(=O)c1ccccc1NCCO)C(=O)NCC(=O)Nc1ccc(F)c(F)c1F (stereo unspecified)	proKLK7 act 25 | proKLK7 act conf 83 | EDANS-DABCYL int 74
COc1ccc(OC)c(C2NC(=O)NC(C)=C2C(=O)OC2CCCCC2)c1 (stereo unspecified)	proKLK7 act 19 | proKLK7 act conf inactive | EDANS-DABCYL int inactive
NC(=O)c1ccccc1NC(=O)c1ccc2ccccc2c1	proKLK7 act 15 | proKLK7 act conf inactive | EDANS-DABCYL int inactive
CCNC(=O)/C(C#N)=C/c1c(N2CCN(c3ccccc3)CC2)nc2ccccn2c1=O	proKLK7 act 14.0 | proKLK7 act conf 18.5 | EDANS-DABCYL int 15.8 | EDANS interf inactive
O=C(OC1CCOC1=O)c1cc(-c2cccs2)nc2ccccc12 (stereo unspecified)	proKLK7 act 275 | proKLK7 act conf 139 | EDANS-DABCYL int 189
C=C(C)COc1ccc(-c2[nH]ncc2-c2ccc(Br)cc2)c(O)c1	none (no result: Ecoli rRNA inh, FGF22 binding)
C[C@H](CO)N1C[C@H](C)[C@@H](CN(C)S(=O)(=O)c2cccs2)Oc2ccc(NS(=O)(=O)c3ccc(F)cc3)cc2CC1=O	none (no result: ADAM10 inh, proKLK7 act, ADAM17 inh)
Cc1ccc(-c2cc(C(=O)NCCCn3ccnc3)c3ccccc3n2)s1	proKLK7 act 35.3 (no result: Ecoli rRNA inh) | proKLK7 act conf 74.8 | EDANS-DABCYL int 75.7
CC(=O)c1ccc(-c2ccc(C(=O)N3CCC(C(N)=O)CC3)o2)cc1	proKLK7 act 24 | proKLK7 act conf 27 | EDANS-DABCYL int 29
CCCNC(=O)N1CCC2(CC1)CN(C(=O)NC(C)C)[C@@H](CO)c1c2c2ccc(OC)cc2n1C	none (no result: ADAM10 inh, proKLK7 act, ADAM17 inh)
O=C(O)CCc1nn2cc(-c3ccccc3)nc2[nH]c1=O	proKLK7 act 56 (no result: Ecoli rRNA inh, FGF22 binding) | proKLK7 act conf 72 | EDANS-DABCYL int 81
COc1ccccc1NC(=S)N1C2CCC1CC(NC(=O)NC13CC4CC(CC(C4)C1)C3)C2 (stereo unspecified)	none (no result: Ecoli rRNA inh, FGF22 binding)
O=C(O)CCCNC(=O)CC1S/C(=N/N=C/c2ccccc2O)NC1=O (stereo unspecified)	proKLK7 act 25 | proKLK7 act conf 27 | EDANS-DABCYL int 34
CC1C=NC(S(=O)(=O)N2CC[C@@H]3[C@H]2c2cc(-c4ccccc4)ccc2N(C)[C@H]3CO)=N1 (stereo partly specified)	none (no result: ADAM10 inh, proKLK7 act, ADAM17 inh)
CCOC(=O)CCSc1nc2c(c(C(F)(F)F)c1C#N)CCC2	none (no result: Ecoli rRNA inh, FGF22 binding)
Cc1ccc(-c2noc(-c3ccccc3C(=O)NCc3ccco3)n2)cc1	none
CN1C[C@@H]2[C@H](c3ccccc31)[C@H](CO)N2C(=O)Nc1ccccc1	none (no result: ADAM10 inh, proKLK7 act, FGF22 binding, ADAM17 inh)
Cc1noc(C)c1COc1ccc(CC(=O)NCc2ccccc2)cc1	none
C[C@@H]1CN([C@@H](C)CO)C(=O)c2cc(-c3ccc(F)cc3)cnc2O[C@H]1CN(C)C(=O)Cc1ccccc1	none (no result: ADAM10 inh, proKLK7 act, ADAM17 inh)
C[C@H](CO)N1C[C@H](C)[C@H](CN(C)C(=O)Nc2cccc3ccccc23)Oc2ncc(C#CCC3CCCC3)cc2C1=O	none (no result: ADAM10 inh, proKLK7 act, ADAM17 inh)
Cc1cc(NC(=O)/C=C/c2ccccc2Cl)no1	none (no result: Ecoli rRNA inh, FGF22 binding)
CC[C@]12c3[nH]c4cc(-c5ccco5)ccc4c3CCN1C(=O)[C@@H](CC(=O)NCCCOC)C[C@@H]2C(=O)N1CCN(C(=O)c2ccco2)CC1	proKLK7 act 136.7 | proKLK7 act conf 102.7 | EDANS-DABCYL int 124.2
COc1cc2c(cc1OC)C(CSc1ccccc1C(=O)O)=NC(C)(C)C2	proKLK7 act 13.8 | proKLK7 act conf inactive | EDANS-DABCYL int 5.2
CC(=O)c1ccc(N2CCN(S(=O)(=O)c3cc4c(cc3C)NC(=O)CO4)CC2)cc1	proKLK7 act 20 | proKLK7 act conf inactive | EDANS-DABCYL int 8.1
COC(=O)c1c(C)nc2nonc2c1N	proKLK7 act 14 | proKLK7 act conf 47 | EDANS-DABCYL int 49
CCC(=O)N[C@@H]1CC[C@H](CCn2cc(C3CC3)nn2)O[C@H]1CO	none (no result: ADAM10 inh, proKLK7 act, ADAM17 inh)
CCCCCn1c(SCC(=O)OCC)nc2cc(C(=O)N3CCC(C(N)=O)CC3)ccc2c1=O	none (no result: Ecoli rRNA inh, FGF22 binding)
COc1ccccc1Oc1c(C)oc2cc(OC(=O)c3ccco3)ccc2c1=O	proKLK7 act 131 (no result: Ecoli rRNA inh, FGF22 binding) | proKLK7 act conf 785 | EDANS-DABCYL int 792
O=C1C2C(c3ccccc3)=NN(c3ccccc3)C2C(=O)N1c1ccccc1 (stereo unspecified)	proKLK7 act 14.5 (no result: Ecoli rRNA inh) | proKLK7 act conf 13.2 | EDANS-DABCYL int 18.0
CO[C@H]1CN(C)C(=O)c2cc(NC(=O)C3CCC3)ccc2OC[C@@H](C)N(C)C[C@H]1C	none (no result: ADAM10 inh, proKLK7 act, ADAM17 inh)
Cc1[nH]c(=O)[nH]c(=O)c1NC(=O)c1ccc(OC(C)C)cc1	none
CC1=NN(C(N)=S)C(=O)C1N=Nc1c(C)cc(C)cc1C (stereo unspecified)	none (no result: Ecoli rRNA inh, FGF22 binding)
COC(=O)c1nn(-c2ccc3c(c2)OCO3)cc1O	proKLK7 act 13 (no result: Ecoli rRNA inh, FGF22 binding) | proKLK7 act conf inactive | EDANS-DABCYL int inactive
CSc1ccc(/C=C/C(=O)OCC(=O)NCC2CCCO2)cc1 (stereo unspecified)	proKLK7 act 18 | proKLK7 act conf 14 | EDANS-DABCYL int 16
N#Cc1cc(C(=O)c2cc(F)ccc2O)cn(-c2nccs2)c1=O	proKLK7 act 24.9 (no result: Ecoli rRNA inh, FGF22 binding) | proKLK7 act conf 42.0 | EDANS-DABCYL int 46.3
CCc1nnc(NC(=O)CSc2nc(-c3ccccc3)c(-c3ccccc3)o2)s1	none
N#Cc1c(N)n(-c2cccc(C(=O)O)c2)c2nc3ccccc3nc12	proKLK7 act 61.8 | proKLK7 act conf 68.1 | EDANS-DABCYL int 65.1
CCOC(=O)c1cc(=O)n2c(nc3ccccc32)[nH]1	proKLK7 act 23 | proKLK7 act conf 77 | EDANS-DABCYL int 79
O=c1c2ccccc2[nH]c2ccccc12	proKLK7 act 17.4 | proKLK7 act conf 17.3 | EDANS-DABCYL int 24.3
O=C(O)COc1ccc2nsnc2c1Cl	proKLK7 act 19.5 (no result: Ecoli rRNA inh, FGF22 binding) | proKLK7 act conf 26.8 | EDANS-DABCYL int 23.7
